These results are taken from PubChem BioAssay (EPA / NIEHS).

Results filed as inconclusive are left out. Calls of active or inactive are those of the source. Rule for the calls, unless noted: active = hit-call score of the fitted dose curve at least 0.9, where 1 is the maximum; inactive = score below 0.9.

Assay [1] can be described thus: ATG_PBREM_CIS: Attagene CIS-FACTORIAL HepG2 Assay for human Phenobarbital-responsive Enhancer Module (PBREM) (AID 2282955). The note with it: HepG2 PBREM cis-reporter, Attagene multiplexed transcription; actives raise or lower the signal. The procedure, abridged: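 Readout: reporter mRNA, fluorescent RT-PCR fragments separated by capillary electrophoresis. System: HepG2 transiently transfected with cis-regulated reporter units. Exposure: 24 h. Analysis: bidirectional, DMSO baseline.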

The target in assay [2] is Paired box protein Pax-6 (Homo sapiens) (UniProt P26367). Description: ATG_Pax6_CIS: Attagene CIS-FACTORIAL HepG2 Assay for human Paired Box 6 (PAX6) (AID 2282956). The note with it: HepG2 CIS-FACTORIAL PAX6 reporter transcription, RNA readout; actives raise or lower the signal. The procedure, abridged: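 Multiplexed cis-reporter HepG2 system; 24 h treatment; reporter mRNA read by RT-PCR/CE fluorescence; bidirectional fit vs DMSO.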
Paired box protein Pax-6 (Homo sapiens), sequence (P26367 whole entry, looked up): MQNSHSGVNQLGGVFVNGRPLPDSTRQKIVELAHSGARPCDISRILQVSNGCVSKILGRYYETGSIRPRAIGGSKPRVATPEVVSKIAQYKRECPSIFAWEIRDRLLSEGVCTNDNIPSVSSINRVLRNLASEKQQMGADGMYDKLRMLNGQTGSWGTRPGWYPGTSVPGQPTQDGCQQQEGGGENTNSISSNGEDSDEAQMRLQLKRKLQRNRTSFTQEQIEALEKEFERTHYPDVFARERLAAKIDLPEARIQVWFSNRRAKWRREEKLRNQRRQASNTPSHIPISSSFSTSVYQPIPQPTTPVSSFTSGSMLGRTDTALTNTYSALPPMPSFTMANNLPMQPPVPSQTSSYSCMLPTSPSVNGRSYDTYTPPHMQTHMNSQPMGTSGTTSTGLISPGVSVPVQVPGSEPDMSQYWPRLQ

A short description of assay [3]: ATG_PXRE_CIS: Attagene CIS-FACTORIAL HepG2 Assay for human Pregnane X Receptor Element (PXRE) (AID 2282957). The settings on record: HepG2 Attagene CIS-FACTORIAL PXRE reporter, mRNA; actives raise or lower the signal. The procedure, abridged: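 Transfect HepG2 with MRTUs (cis promoter elements); dose chemical, incubate 24 h; isolate RNA, RT with oligo(dT), PCR, 6-FAM label, HpaI cut, CE. Gain/loss fit vs DMSO.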

The nature of assay [4]: ATG_PPRE_CIS: Attagene CIS-FACTORIAL HepG2 Assay for human Peroxisome Proliferator-activated Response Element (PPRE) (AID 2282958). The settings on record: HepG2 PPRE cis-element reporter, Attagene transcription factor profiling; actives raise or lower the signal. The procedure, abridged:
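After human HepG2 hepatoma cells were transiently transfected with cis-promoter reporter constructs, they were exposed to test chemicals for 24 hours. Reporter RNA was then reverse-transcribed, PCR-amplified, FAM-labeled, HpaI-digested and quantified by capillary electrophoresis.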

A short description of assay [5]: ATG_RORE_CIS: Attagene CIS-FACTORIAL HepG2 Assay for human RAR-related Orphan Receptor Element (RORE) (AID 2282959). The note with it: HepG2 Attagene cis-factorial RORE reporter, mRNA; actives raise or lower the signal. The procedure, abridged:
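Measured here: transcript induction of a cis-regulated reporter in HepG2 cells transiently transfected via FuGene 6. After 24 h, RNA was processed by RT-PCR and fluorescent capillary electrophoresis; DMSO defined baseline activity.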

Assay [6] is described as follows: ATG_Sox_CIS: Attagene CIS-FACTORIAL HepG2 Assay for human SRY-box transcription factor (SOX) (AID 2282960). The settings on record: HepG2 Attagene cis-factorial SOX reporter, mRNA; actives raise or lower the signal. The procedure, abridged:
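Using transiently transfected HepG2 cells, reporter transcription driven by cis elements was assessed 24 h after dosing. Signal was fluorescence of capillary-separated RT-PCR products, with DMSO defining baseline activity.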

For assay [7], the target named is Transcription factor Sp1 (Homo sapiens) (UniProt P08047). Description: ATG_Sp1_CIS: Attagene CIS-FACTORIAL HepG2 Assay for human Specificity Protein 1 (Sp1) (AID 2282961). The note with it: HepG2 Sp1 cis-reporter transcription, actives raise or lower the signal. The procedure, abridged: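 After transient transfection of HepG2 cells with cis-promoter reporter units and 24 h chemical treatment, reporter transcripts were quantified by RT-PCR and capillary electrophoresis fluorescence. Gain- and loss-of-signal fitted against DMSO.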
Transcription factor Sp1 (Homo sapiens), sequence (P08047 whole entry, looked up): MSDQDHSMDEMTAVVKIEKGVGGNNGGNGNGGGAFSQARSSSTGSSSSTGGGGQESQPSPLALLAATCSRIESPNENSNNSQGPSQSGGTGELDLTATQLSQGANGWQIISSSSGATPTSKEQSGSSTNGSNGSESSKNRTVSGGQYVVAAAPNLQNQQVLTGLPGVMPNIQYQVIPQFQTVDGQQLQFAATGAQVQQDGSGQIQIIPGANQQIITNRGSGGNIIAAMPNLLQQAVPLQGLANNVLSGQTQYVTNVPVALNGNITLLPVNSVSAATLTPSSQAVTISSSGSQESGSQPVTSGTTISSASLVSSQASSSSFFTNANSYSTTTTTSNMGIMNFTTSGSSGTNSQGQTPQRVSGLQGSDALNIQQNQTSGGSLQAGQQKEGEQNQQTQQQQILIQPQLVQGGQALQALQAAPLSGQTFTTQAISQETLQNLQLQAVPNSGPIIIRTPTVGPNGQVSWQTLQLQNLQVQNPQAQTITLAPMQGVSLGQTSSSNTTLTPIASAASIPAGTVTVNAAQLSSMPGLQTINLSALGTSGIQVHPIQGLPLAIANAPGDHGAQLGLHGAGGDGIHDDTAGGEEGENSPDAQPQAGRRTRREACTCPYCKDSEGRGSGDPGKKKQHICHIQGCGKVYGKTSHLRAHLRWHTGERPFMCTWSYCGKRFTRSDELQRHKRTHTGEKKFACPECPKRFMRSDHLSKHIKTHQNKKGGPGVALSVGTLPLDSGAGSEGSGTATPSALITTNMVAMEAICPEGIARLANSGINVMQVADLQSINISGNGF

Assay [8] in a line: ATG_SREBP_CIS: Attagene CIS-FACTORIAL HepG2 Assay for human Sterol Regulatory Element Binding (SREBP) (AID 2282962). The settings on record: HepG2 Attagene cis-factorial SREBP reporter, mRNA; actives raise or lower the signal. The procedure, abridged: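 mRNA induction of transfected cis-promoter reporters in HepG2 cells, 24 h post-dose. Detection: RT-PCR with 6-FAM-labelled products, HpaI digest, capillary electrophoresis. DMSO served as negative control and baseline.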

The target in assay [9] is Signal transducer and activator of transcription 3 (Homo sapiens) (UniProt P40763). Description: ATG_STAT3_CIS: Attagene CIS-FACTORIAL HepG2 Assay for human Signal Transducer and Activator of Transcription 3 (STAT3) (AID 2282963). The settings on record: HepG2, Attagene cis-factorial STAT3 reporter transcription; actives raise or lower the signal. The procedure, abridged:
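Endogenous STAT3-responsive cis-element activity was read in transiently transfected HepG2 cells after 24 h treatment. Reporter transcripts were quantified via RT-PCR and capillary electrophoresis, with DMSO as negative control and bidirectional curve fitting.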

A short description of assay [10]: ATG_TA_CIS: Attagene CIS-FACTORIAL HepG2 Assay for human TA Basal Promoter (AID 2282964). The settings on record: HepG2 Attagene CIS-factorial TA basal promoter reporter; actives raise or lower the signal. The procedure, abridged: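 Steps: transfect HepG2 with MRTUs; dose 24 h; isolate RNA, DNase-treat, reverse-transcribe; PCR and FAM-label reporter cDNA; digest with HpaI 2h at 37 C; run capillary electrophoresis. Activity fitted both directions against DMSO.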

A short description of assay [11]: ATG_TCF_b_cat_CIS: Attagene CIS-FACTORIAL HepG2 Assay for human T-Cell-Factor with beta-catenin (TCF/b-cat) (AID 2282965). The note with it: HepG2 TCF/beta-catenin cis-reporter transcription, actives raise or lower the signal. The procedure, abridged: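 Endogenous TCF/LEF activity read as reporter transcript level via RT-PCR and capillary electrophoresis fluorescence in transfected HepG2, 24 h exposure; gain or loss of signal fitted against DMSO controls.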

A short description of assay [12]: ATG_TAL_CIS: Attagene CIS-FACTORIAL HepG2 Assay for human TAL Basal Promoter (AID 2282966).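 Note: background control endpoint measuring basal TAL promoter reporter mRNA not a specific factor.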 The settings on record: HepG2 Attagene cis-factorial TAL promoter reporter; actives raise or lower the signal. The procedure, abridged:
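Fluorescence of labelled reporter cDNA fragments, resolved by capillary electrophoresis, gave the readout. Human HepG2 liver cells carried transiently transfected cis-element reporter units and were treated for 24 hours; activity was fitted bidirectionally against DMSO.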

A short description of assay [13]: ATG_TGFb_CIS: Attagene CIS-FACTORIAL HepG2 Assay for human Transforming Growth Factor (TGF) (AID 2282967). The note with it: HepG2 Attagene CIS TGFb reporter, mRNA transcription; actives raise or lower the signal. The procedure, abridged: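 Cells were dosed for 24 hours, after which total RNA was reverse-transcribed and reporter sequences amplified, labeled and sized by capillary electrophoresis. Activity was fitted in both directions against DMSO.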

Assay [14] has as its target Estrogen receptor (Homo sapiens) (UniProt P03372). Description: ATG_ERa_TRANS: Attagene TRANS-FACTORIAL HepG2 Assay for human Estrogen Receptor alpha (ERa) (AID 2282970; active = hit-call score of the fitted dose curve at least 0.9, where 1 is the maximum). The settings on record: HepG2 Attagene TRANS ERa GAL4 reporter, mRNA. The procedure, abridged: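 Human liver HepG2, transient transfection of multiple GAL4-UAS reporter units; TRANS format (exogenous NR-Gal4 chimera). 24 h dosing. Readout: reporter mRNA, RT-PCR, 6-FAM primer extension, HpaI digest, capillary electrophoresis. Positive direction vs DMSO.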

In assay [15] the target is Steroid hormone receptor ERR1 (Homo sapiens) (UniProt P11474). The assay can be described thus: ATG_ERRa_TRANS: Attagene TRANS-FACTORIAL HepG2 Assay for human Estrogen-Related Receptor alpha (ERRa) (AID 2282971; active = hit-call score of the fitted dose curve at least 0.9, where 1 is the maximum). The settings on record: HepG2 Attagene TRANS reporter, ERRa transactivation. The procedure, abridged: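 Reporter transcript induction was quantified by RT-PCR and capillary electrophoresis of FAM-labelled, HpaI-cut products after 24 h treatment of HepG2 cells carrying transiently transfected GAL4-UAS reporter units and an exogenous ERRa-Gal4 fusion; activity scored as increase over DMSO.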
Steroid hormone receptor ERR1 (Homo sapiens), sequence (P11474 whole entry, looked up, the tested form may be a part): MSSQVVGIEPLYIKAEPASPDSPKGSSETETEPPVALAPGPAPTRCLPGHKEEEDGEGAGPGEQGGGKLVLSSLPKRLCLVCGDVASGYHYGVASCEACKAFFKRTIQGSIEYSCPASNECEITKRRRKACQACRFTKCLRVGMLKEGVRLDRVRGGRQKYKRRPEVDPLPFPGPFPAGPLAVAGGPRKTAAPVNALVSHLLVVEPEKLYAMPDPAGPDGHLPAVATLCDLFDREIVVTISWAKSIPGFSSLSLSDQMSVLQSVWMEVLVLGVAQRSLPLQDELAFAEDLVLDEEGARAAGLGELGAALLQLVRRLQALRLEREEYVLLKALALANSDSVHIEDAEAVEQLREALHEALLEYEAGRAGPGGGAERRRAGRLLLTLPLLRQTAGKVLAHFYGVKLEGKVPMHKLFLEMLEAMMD

In assay [16] the target is X-box-binding protein 1 (Homo sapiens) (UniProt P17861). The assay can be described thus: ATG_Xbp1_CIS: Attagene CIS-FACTORIAL HepG2 Assay for human X-box Binding Protein 1 (XBP1) (AID 2282972). The settings on record: HepG2 XBP1 cis-element reporter, Attagene multiplex; actives raise or lower the signal. The procedure, abridged:
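Fluorescence-labelled cDNA fragments from reporter transcripts, separated by capillary electrophoresis, give the signal. Source: HepG2 cells transfected with promoter-driven reporter units, harvested 24 h post-dose. DMSO served as reference for bidirectional curve fitting.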

Assay [17] is described as follows: ATG_M_19_TRANS: Attagene TRANS-FACTORIAL HepG2 Assay for M19 Transcription Factor (Internal Marker) (AID 2282974; active = hit-call score of the fitted dose curve at least 0.9, where 1 is the maximum). The note with it: HepG2 Attagene TRANS-FACTORIAL M19 internal marker reporter. The procedure, abridged:
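Gain-of-signal in reporter mRNA, relative to DMSO, was scored from capillary electrophoresis fluorescence. HepG2 cells carried transiently transfected multiple reporter transcription units and were incubated with test chemicals for 24 h.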

Assay [18] is described as follows: ATG_GAL4_TRANS: Attagene TRANS-FACTORIAL HepG2 Assay for GAL4 (Internal Marker) (AID 2282976; active = hit-call score of the fitted dose curve at least 0.9, where 1 is the maximum). The note with it: HepG2 Attagene TRANS GAL4 internal marker reporter. The procedure, abridged:
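First, HepG2 cells were transfected with reporter units under GAL4-UAS control. Next, they were treated with chemical for 24 h. Finally, RNA was reverse-transcribed, PCR-amplified, FAM-labelled and resolved by capillary electrophoresis, with induction scored against DMSO.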

Assay [19] can be described thus: ATG_VDRE_CIS: Attagene CIS-FACTORIAL HepG2 Assay for human Vitamin D Receptor Element (VDRE) (AID 2282968). The note with it: HepG2 VDRE cis-reporter transcription, actives raise or lower the signal. The procedure, abridged:
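Reporter mRNA induction, quantified by capillary electrophoresis of fluorescently labelled RT-PCR products, was read 24 h after dosing HepG2 cells carrying transiently transfected cis-regulated reporter units; gain or loss relative to DMSO.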

Assay [20] has as its target Nuclear receptor subfamily 1 group I member 3 (Homo sapiens) (UniProt Q14994). Description: ATG_CAR_TRANS: Attagene TRANS-FACTORIAL HepG2 Assay for human Constitutive Androstane Receptor (CAR) (AID 2282969; active = hit-call score of the fitted dose curve at least 0.9, where 1 is the maximum;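 note: activators raise reporter mRNA above DMSO so AC50 marks induction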). The note with it: HepG2 Attagene TRANS-FACTORIAL CAR reporter. The procedure, abridged:
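Readout is reporter mRNA induction, quantified by fluorescent primer extension and capillary electrophoresis after RT-PCR. Cells were HepG2 transiently carrying chimeric NR-Gal4 constructs with GAL4-UAS reporters, treated for 24 h; activity scored upward from DMSO.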

Estrogen receptor (Homo sapiens), sequence (P03372 whole entry, looked up, the tested form may be a part): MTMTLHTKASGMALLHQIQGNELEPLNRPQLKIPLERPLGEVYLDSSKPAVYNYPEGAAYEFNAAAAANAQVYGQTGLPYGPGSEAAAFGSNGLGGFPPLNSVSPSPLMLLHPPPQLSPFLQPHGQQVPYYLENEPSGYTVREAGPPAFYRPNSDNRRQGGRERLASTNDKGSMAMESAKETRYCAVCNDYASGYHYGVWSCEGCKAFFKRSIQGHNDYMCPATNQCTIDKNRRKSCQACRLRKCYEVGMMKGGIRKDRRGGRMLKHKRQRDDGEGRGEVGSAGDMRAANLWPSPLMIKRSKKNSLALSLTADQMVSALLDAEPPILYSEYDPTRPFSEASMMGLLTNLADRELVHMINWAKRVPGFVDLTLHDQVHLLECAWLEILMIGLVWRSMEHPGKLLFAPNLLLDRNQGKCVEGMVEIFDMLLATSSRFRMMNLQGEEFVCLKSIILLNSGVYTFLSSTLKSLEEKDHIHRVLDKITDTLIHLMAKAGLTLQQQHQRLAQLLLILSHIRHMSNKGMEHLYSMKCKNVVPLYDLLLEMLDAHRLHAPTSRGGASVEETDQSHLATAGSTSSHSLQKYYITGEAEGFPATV
Signal transducer and activator of transcription 3 (Homo sapiens), sequence (P40763 whole entry, looked up): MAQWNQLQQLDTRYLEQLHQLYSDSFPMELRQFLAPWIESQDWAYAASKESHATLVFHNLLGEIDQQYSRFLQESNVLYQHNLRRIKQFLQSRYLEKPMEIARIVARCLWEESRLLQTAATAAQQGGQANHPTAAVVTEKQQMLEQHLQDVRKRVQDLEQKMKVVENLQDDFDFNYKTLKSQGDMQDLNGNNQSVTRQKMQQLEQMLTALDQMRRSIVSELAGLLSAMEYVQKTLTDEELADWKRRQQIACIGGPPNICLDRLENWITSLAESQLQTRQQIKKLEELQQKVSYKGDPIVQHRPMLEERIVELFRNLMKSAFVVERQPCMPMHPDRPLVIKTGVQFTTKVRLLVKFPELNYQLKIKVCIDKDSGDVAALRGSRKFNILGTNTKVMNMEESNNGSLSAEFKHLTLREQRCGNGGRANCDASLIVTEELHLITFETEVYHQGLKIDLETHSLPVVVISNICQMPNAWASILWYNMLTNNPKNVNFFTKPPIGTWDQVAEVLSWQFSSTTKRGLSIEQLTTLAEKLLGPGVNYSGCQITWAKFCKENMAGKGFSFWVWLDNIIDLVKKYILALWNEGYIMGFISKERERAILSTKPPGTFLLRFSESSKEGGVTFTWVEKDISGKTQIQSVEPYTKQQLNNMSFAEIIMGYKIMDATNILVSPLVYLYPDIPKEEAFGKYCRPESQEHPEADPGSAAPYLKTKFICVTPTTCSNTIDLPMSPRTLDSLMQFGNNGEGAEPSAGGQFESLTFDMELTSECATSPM
X-box-binding protein 1 (Homo sapiens), sequence (P17861 whole entry, looked up, the tested form may be a part): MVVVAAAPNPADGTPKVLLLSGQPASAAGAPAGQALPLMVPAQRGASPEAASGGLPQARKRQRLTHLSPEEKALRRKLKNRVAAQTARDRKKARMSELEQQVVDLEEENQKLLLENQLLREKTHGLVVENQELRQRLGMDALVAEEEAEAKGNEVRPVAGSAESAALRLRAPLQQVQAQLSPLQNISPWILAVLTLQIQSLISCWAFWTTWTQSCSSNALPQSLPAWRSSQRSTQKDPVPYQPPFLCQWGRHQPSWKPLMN
Nuclear receptor subfamily 1 group I member 3 (Homo sapiens), sequence (Q14994 whole entry, looked up, the tested form may be a part): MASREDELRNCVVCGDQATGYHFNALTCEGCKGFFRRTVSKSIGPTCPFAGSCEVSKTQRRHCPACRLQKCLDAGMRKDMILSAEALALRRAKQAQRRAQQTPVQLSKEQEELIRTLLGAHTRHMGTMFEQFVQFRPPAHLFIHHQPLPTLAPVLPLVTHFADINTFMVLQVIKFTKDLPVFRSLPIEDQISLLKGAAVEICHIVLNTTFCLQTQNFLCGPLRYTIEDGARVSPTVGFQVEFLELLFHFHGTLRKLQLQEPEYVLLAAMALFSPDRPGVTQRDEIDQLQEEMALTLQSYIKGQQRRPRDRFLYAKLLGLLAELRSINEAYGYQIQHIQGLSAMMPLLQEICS

For `C=C(C)C(=O)OCC(F)(F)C(F)(F)C(F)(F)C(F)F`, the result in assay [1], in assay [2], in assay [3], in assay [4], in [5] and in [6] was inactive. Further, the outcome in assay [7], in assay [8], in assay [9], in assay [10], in [11] and in assay [12] was inactive. For the same compound, the compound was called inactive in assay [13], in [14], in assay [15], in [16], in [17] and in assay [18].

For `C=CCOC(=O)CC(C)C`, the result in [1], in assay [2], in [3], in assay [4], in assay [6] and in [7] was inactive. Also, the outcome in assay [8], in assay [9], in [10], in [11], in assay [12] and in assay [13] was inactive. Moreover, the result in assay [19], in [14], in assay [16], in assay [17] and in assay [18] was inactive.

In the case of `COCCC(=O)OC`, the outcome in assay [1], in assay [2], in assay [3], in assay [4], in [6] and in assay [7] was inactive. Further, the compound was classed as inactive in assay [8], in [9], in assay [10], in assay [11], in [12] and in assay [13]. Also, the outcome in [19], in [14], in assay [16], in [17] and in assay [18] was inactive.

As for `CCOCN(C(=O)CS(=O)(=O)O)c1c(C)cccc1CC`, the result in assay [1], in assay [2], in assay [4], in [5], in assay [6] and in [7] was inactive. Moreover, the compound was called inactive in assay [8], in [9], in [12], in [13], in assay [19] and in assay [14]. Besides, the compound was called inactive in assay [16] and in assay [18]. For the same compound, the concentration at half-maximal activity (AC50) (as a rule, the concentration at which the activity in the assay is half-maximal) in assay [3] was 42 µM (active).

On to `CCCCCCCCCCCCC[N+](C)(C)Cc1ccccc1`, for which the outcome in assay [1], in assay [2], in assay [3], in [4], in assay [5] and in assay [6] was inactive. Further, the result in [7], in [8], in assay [9], in [11], in [12] and in [13] was inactive. For the same compound, the outcome in assay [19], in assay [14] and in assay [16] was inactive.

In the case of `CC(C)CC=C(C=O)c1ccccc1`, the outcome in assay [1], in assay [2], in assay [4], in assay [6], in assay [7] and in [8] was inactive. In addition, the compound was called inactive in [9], in assay [10], in assay [11], in assay [12], in [13] and in [19]. Moreover, the call in assay [15], in [16], in assay [17] and in [18] was inactive. Moreover, the AC50 is 0.956 µM (active) in assay [3] and 21.5 µM (active) in assay [14].

For the compound `CC(C)OC=O`, the result in [1], in assay [2], in assay [3], in [4], in [6] and in [7] was inactive. Moreover, the compound was called inactive in assay [8], in assay [9], in [10], in [11], in assay [12] and in assay [13]. The compound was classed as inactive in [19], in [16], in assay [17] and in assay [18].

Take `CCN(CC)c1ccc(C=O)cc1`: the outcome in assay [1], in [2], in assay [4], in assay [6], in assay [7] and in assay [8] was inactive. Moreover, the call in assay [9], in assay [10], in [11], in assay [12], in assay [13] and in assay [20] was inactive. Moreover, the compound was classed as inactive in assay [14] and in assay [16]. For the same compound, the AC50 in assay [3] was 27.7 µM (active).
